# Laboratory results reported in PubChem BioAssay (EPA / NIEHS).
# Results filed as inconclusive are left out. The source made the active and inactive calls. How the source made its calls: active means hit-call score of the fitted dose curve at least 0.9, where 1 is the maximum; inconclusive means response in the unintended direction; inactive means score below 0.9.
# Biological target: human Janus Kinase 2 (Jak2), JAK2 (gene 3717) (UniProt O60674)
# Assay: NVS_ENZ_hJak2: NovaScreen (NVS) Enzymatic Assay for human Janus Kinase 2 (Jak2) (AID 2283169)
# Description: NVS_ENZ_hJak2 is a biochemical, single-readout assay that uses extracted gene-proteins in a cell-free assay. Measurements were taken 1 hour after chemical dosing in a 384-well plate.NVS_ENZ_hJak2 is one of one assay component(s) measured or calculated from the NVS_ENZ_hJak2 assay. It is designed to make measurements of enzyme activity, a form of enzyme reporter, as detected with fluorescence intensity signals by Fluorescence and electrophoretic mobility shift technology.Data from the assay component NVS_ENZ_hJak2 was analyzed into 1 assay endpoint. This assay endpoint, NVS_ENZ_hJak2, was analyzed in the positive analysis fitting direction relative to DMSO as the negative control and baseline of activity. Using a type of enzyme reporter, loss-of-signal activity can be used to understand changes in the enzymatic activity as they relate to the gene JAK2. Furthermore, this assay endpoint can be referred to as a primary readout, because this assay has produced multiple assay endpoints where this one serves a enzymatic activity function. To generalize the intended target to other relatable targets, this assay endpoint is annotated to the kinase intended target family, where the subfamily is non-receptor tyrosine kinase.
# Binding assays used specific radioligands (tritiated, iodinated) with non-radioactive competitive displacement ligands in agonist or antagonist protocols (as indicated) and various reference compounds and inhibitors to titrate specific binding to receptors and transporters. Most enzyme assays (CYPs, kinases, phosphatases, proteases, HDACs) used recombinant protein and specific substrates (fluorescence mostly, some colorimetric and radioactive) and inhibitors, followed by a biochemical separation of substrate and product. All assays for the biochemical HTS were initially run in duplicate at a single concentration (10 uM for CYP450 assays and 25 uM for all others). Assay-chemical combinations meeting a pre-defined threshold (e.g., 30% inhibition and other criteria defined below) were then run in singleton concentration-response format with maximum concentration of 20 uM for CYPs and 50 uM for all others. Each assay was run with positive and negative controls, and concurrent controls on every plate. The follow-up (secondary) screen tested active chemical-pairs in concentration series, as well as a few additional assays not tested in the primary screen, some selected negative inactives, and several cases re-run in the concentration series for confirmatory purposes.
# human Janus Kinase 2 (Jak2), JAK2 (gene 3717), sequence (O60674 whole entry, looked up): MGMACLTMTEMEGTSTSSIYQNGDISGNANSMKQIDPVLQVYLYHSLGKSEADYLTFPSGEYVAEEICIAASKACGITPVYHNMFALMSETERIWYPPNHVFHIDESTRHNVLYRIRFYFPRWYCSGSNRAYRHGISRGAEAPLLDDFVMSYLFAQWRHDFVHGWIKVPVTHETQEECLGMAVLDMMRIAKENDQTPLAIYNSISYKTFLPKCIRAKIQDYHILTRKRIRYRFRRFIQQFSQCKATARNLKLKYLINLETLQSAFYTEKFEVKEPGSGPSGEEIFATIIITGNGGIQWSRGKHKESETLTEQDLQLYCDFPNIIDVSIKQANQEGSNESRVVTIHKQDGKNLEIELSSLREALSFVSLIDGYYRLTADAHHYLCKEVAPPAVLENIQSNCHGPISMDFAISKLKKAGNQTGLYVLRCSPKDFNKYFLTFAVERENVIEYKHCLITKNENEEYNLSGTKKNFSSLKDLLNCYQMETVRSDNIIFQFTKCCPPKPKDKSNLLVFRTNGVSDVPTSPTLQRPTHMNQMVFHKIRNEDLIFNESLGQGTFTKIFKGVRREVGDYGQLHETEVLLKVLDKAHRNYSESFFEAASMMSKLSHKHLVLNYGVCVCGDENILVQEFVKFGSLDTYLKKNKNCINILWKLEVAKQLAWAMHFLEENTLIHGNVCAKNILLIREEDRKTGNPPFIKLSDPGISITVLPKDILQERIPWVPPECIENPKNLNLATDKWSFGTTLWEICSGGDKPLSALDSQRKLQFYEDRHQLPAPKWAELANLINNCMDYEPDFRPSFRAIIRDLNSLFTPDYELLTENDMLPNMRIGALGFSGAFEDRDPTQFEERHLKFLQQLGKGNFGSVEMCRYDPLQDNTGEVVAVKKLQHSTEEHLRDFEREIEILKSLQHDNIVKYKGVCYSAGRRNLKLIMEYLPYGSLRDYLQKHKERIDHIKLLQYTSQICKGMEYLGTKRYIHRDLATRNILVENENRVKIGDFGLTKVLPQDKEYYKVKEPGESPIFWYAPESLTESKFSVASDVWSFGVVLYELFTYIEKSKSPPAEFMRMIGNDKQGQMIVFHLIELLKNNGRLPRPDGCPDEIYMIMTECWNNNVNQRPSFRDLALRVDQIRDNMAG
SMILES,AC50,outcome
Oc1cc2ccccc2c2ccccc12,25 µM (active),–
CCN(CC)CCNc1ccc(CNC=O)c2sc3ccc(OC)cc3c(=O)c12,–,inactive
CCCCCCCCOC(=O)CCCCCCCCC(=O)OCCCCCCCC,–,inactive
CC(C)(C)CC(C)(C)c1ccc(O)c(-n2nc3ccccc3n2)c1,–,inactive
COCC(C)OCC(C)O (configuration not stated),–,inactive
C=C(C)C(=O)OCCC(F)(F)C(F)(F)C(F)(F)C(F)(F)C(F)(F)C(F)(F)F,–,inactive
CCCCCCCCCCCCc1ccccc1S(=O)(=O)O,18.5 µM (active),–
CN1CCN(c2ccccc2/C=C2\SCCN(c3ccc(Cl)c(Cl)c3)C2=O)CC1,–,inactive
O=C(O)Cc1cc(I)c(Oc2cc(I)c(O)c(I)c2)c(I)c1,–,inactive
CCCCCCCCCCCCCCCS(=O)(=O)Oc1ccccc1,–,inactive
CCCCCCCC(=O)O,–,inactive
Cc1cc(CCN2CCN(c3nsc4ccccc34)CC2)cc2c1NC(=O)CC2(C)C,–,inactive
